For orientation: inhibition means the relative decrease from the control value, in per cent.

In all, about 370,000 compounds went through this assay and about 2,800 (0.76%) were called active. Only a selection was taken, and actives are over-represented in it overall. Values without a mark were called inactive. Cut-off read from the data, not from the text of the source: active = inhibition above about 21%; inactive = the rest.

Among the data in PubChem BioAssay AID687016 (The Scripps Research Institute Molecular Screening Center, 2013) are inhibition values, retold here.

The target of the experiment is E3 ubiquitin-protein ligase UHRF1 (Homo sapiens) (UniProt Q96T88). As to the kind of experiment: UHRF1 methylated DNA binding inhibitors, primary screen, counter-screen for MBD2 inhibitor project, biochemical, TR-FRET, human UHRF1, single concentration (AID 687016).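 Note: UHRF1 SRA domain binding a hemimethylated CpG hairpin DNA probe; 0% = median of test compound wells and 100% = reference inhibitor.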 The note with it: UHRF1 binding to methylated oligo, at 4.4 µM, active compounds read high. Background: The purpose of a counterscreen is to sort out artefacts and off-target activity.
Chain of E3 ubiquitin-protein ligase UHRF1 (Homo sapiens) (Q96T88 whole entry, looked up, the tested form may be a part): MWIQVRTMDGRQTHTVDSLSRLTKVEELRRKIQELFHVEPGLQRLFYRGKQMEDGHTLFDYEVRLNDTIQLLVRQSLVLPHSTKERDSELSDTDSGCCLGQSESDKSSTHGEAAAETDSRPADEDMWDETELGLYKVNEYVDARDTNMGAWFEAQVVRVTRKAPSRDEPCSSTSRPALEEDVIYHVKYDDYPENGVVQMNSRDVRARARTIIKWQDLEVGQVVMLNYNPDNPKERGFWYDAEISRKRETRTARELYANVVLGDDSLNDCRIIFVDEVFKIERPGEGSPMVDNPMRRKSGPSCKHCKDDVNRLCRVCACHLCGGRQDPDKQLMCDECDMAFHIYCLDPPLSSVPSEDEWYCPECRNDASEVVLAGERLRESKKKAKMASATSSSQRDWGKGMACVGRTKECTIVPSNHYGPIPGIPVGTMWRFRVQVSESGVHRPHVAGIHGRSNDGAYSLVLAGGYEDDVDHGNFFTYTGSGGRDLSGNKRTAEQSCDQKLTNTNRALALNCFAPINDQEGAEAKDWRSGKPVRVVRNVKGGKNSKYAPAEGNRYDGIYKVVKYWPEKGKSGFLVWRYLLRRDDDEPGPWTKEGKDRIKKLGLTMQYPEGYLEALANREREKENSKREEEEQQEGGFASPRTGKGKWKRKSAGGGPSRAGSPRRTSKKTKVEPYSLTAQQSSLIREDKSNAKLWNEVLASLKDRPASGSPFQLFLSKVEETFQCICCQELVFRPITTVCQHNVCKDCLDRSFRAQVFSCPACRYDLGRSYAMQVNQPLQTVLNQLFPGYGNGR
For the compound `COc1ccc(CSc2nnc(-c3cccc(C)c3)n2C)cc1`, the inhibition was 0.25%.
With `O=C(CCl)NC1CCCCN(Cc2cccc(C(F)(F)F)c2)C1=O` (centres undefined), the inhibition is 0.33%.
For the compound `CCCC1=Nc2cc(C(=O)NCc3ccco3)ccc2Sc2ccccc21`, the inhibition is 0.66%.
With `CC(C)(C)NC(=O)NC(=O)CN1CCC(Cc2ccccc2)CC1` the figure was 38.1% (active); with `Cc1cc([N+](=O)[O-])nn1Cc1ccc(F)cc1`, 20.9% (active); with `CCCCNC(=O)C[C@H]1C(=O)N(Cc2ccc(OC)cc2)C2=CCCC[C@@]21C(=O)OCC`, 5.53%.
The result for `O=C1NC(=O)C(c2ccc(Cl)cc2)N1` (centres undefined) reads 2.25%; that for `COC(=O)c1sc(N)c(C(=O)OC)c1COC(=O)CNS(=O)(=O)c1ccc(C)cc1`, -0.33%.
In the case of `CC(C)N(C(=O)Cn1cc(S(=O)(=O)CC(=O)N2CCOCC2)c2ccccc21)C(C)C`, the inhibition is 0.05%.
The result for `O=C(NC1CCCC1)C1CSCCS(=O)(=O)N1Cc1ccccc1` (centres undefined) reads -0.6%.
With `COc1ccc(COC[C@H](CC(C)C)N2CCN(C(=O)c3cccc(C(F)(F)F)c3)CCC2=O)cc1` the figure was 21.1% (active); with `COc1cc(C(=S)N2CCOCC2)cc(OC)c1OC(=O)c1ccc([N+](=O)[O-])cc1[N+](=O)[O-]`, 3.69%.
Take `CC(=O)Nc1ccc(OC[C@@H](O)CN2CCC(C(O)(c3ccccc3)c3ccccc3)CC2)cc1`: the inhibition was 1.32%.
`CCOC(=O)c1sc2nc(C)nc(SCC(N)=O)c2c1C`: the inhibition was -1.2%.
The result for `COc1ccc(Cn2cc(COC(=O)N(C)Cc3ccccc3)nn2)cc1` reads 1.11%; that for `CCCCn1c(N)c(N(CC(C)C)C(=O)C2CSC3(C)CCC(=O)N23)c(=O)[nH]c1=O` (centres undefined), 28.1% (active).
`Nc1ccc2nc3c(=O)[nH]c(=S)[nH]c3nc2c1`: the inhibition is 29.6% (active).
With `CCCNC(=O)Nc1ccc2c(c1)C(=O)N(C)[C@H]1CC[C@H](CC(=O)NCC3CCCCC3)O[C@@H]1CO2` the figure was 10.6%.
With `COC(=O)c1ccccc1-n1cc(COC(=O)NCCc2ccccc2)nn1` the figure was 0.82%.
The result for `CCOc1cc(N2CCOCC2)c(OCC)cc1NC(=O)C1=NN(c2cccc(C)c2)C(=O)CC1` reads 0.92%.
For `O=C(Nc1ccccc1)C1CCN(C(=O)c2ccc(Br)cc2)CC1`, the inhibition was -0.01%.
`Cc1noc(C)c1S(=O)(=O)N1CCCC(C(=O)Nc2nccs2)C1` (centres undefined): the inhibition was -1.61%.
With `Cc1cc(C)cc(OCC(=O)Nc2cc(NC(=O)COc3cc(C)cc(C)c3)cc(C(=O)O)c2)c1` the figure was -0.86%.
With `CCC(C)[C@@H](C(=O)OC)N(CCc1cn(Cc2ccccc2)nn1)S(=O)(=O)c1ccccc1Br` (some centres undefined) the figure was -0.53%; with `Cc1cccc(NC(=O)CSc2nnc(CCCCCNC(=O)OC(C)(C)C)o2)c1C`, 34.9% (active).
With `CN(CCc1ccccc1)C(=O)Cn1nc(-c2ccccc2)ccc1=O` the figure was 1.78%.
Consider `Cc1ccc(OCCC(=O)OCC(=O)N2c3ccccc3NC(=O)C2(C)C)cc1`, for which the inhibition was 24.6% (active).
With `O=C1Nc2ccccc2OC1CC(=O)N1CCCCCCC1` (centres undefined) the figure was -2.05%; with `CC(=O)O[C@@]1(C(C)=O)CCC2[C@H]3C=C(C)C4=CC(=O)CC[C@@]4(C)C3CC[C@]21C` (some centres undefined), 2.53%; with `COc1ccc(NC(=O)CSc2nnc(Cc3ccccc3)c(=O)n2N)cc1`, -3.2%.
For `COc1ccc(-n2c(SCC(=O)NC3CCCC3)nnc2-c2ccncc2)cc1`, the inhibition is 0.14%.
With `COc1ccc(Cn2c(=O)oc3ccccc32)cc1` the figure was -0.71%; with `Cc1cc(C)cc(OCC(=O)NNC(=O)CCN2C(=O)c3ccccc3C2=O)c1`, -0.19%.
Take `OCCN1CCOCCOCCN(CCO)CCN(CCO)CC1`: the inhibition was -0.79%.
The result for `COc1cccc(CNC(=O)CNS(=O)(=O)c2ccc3nc(C)sc3c2)c1OC` reads -1.45%; that for `Cc1ccc(-n2c(COc3ccccc3)nnc2SCC(=O)Nc2ccc3c(c2)OCCO3)cc1`, 1.6%; that for `CCCC1(C(=O)OC)NC(c2ccco2)C2C(=O)N(C)C(=O)C21` (centres undefined), 26.9% (active).
With `COc1ccc(C(=O)OCC(=O)c2ccc(C)c(S(=O)(=O)N3CCOCC3)c2)cc1OC` the figure was -0.9%; with `CCOC(=O)C(=O)N(Cc1ccccc1)c1ccccc1C(=O)Nc1cc(OC)ccc1OC`, 1.4%; with `OCc1ccc(-c2ccccc2)c(-c2ccccc2)c1`, -1.66%.
As for `COc1cccc(Cn2cc(COC(=O)Nc3ccc(F)cc3)nn2)c1`, the inhibition is 0.48%.
With `Cc1ccccc1CS(=O)(=O)Cc1ccc(C(=O)Nc2ccc(Cl)cc2)o1` the figure was 0.04%; with `Cc1cc(C)cc(NC(=O)N2CCC(N(C)CCC(C)C)CC2)c1`, 0.51%; with `Cc1nn2c3ccccc3nc2n(C)c1=O`, 64.7% (active).
With `CCCn1c(C(Cc2ccccc2)NC(=O)COC)nc2ccccc21` (centres undefined) the figure was -1.58%; with `Cc1ccc(NC(=O)Cn2sc3ccccc3c2=O)cc1`, -0.79%; with `COc1ccc(NC2CCCN(C(=O)c3ccncc3)C2)cc1` (centres undefined), -3.03%.
As to `N#Cc1ccccc1OC[C@@H](O)CN1CCC(C(O)(c2ccccc2)c2ccccc2)CC1`, the inhibition is -2.62%.
The result for `Cc1nc2ccc(C(=O)N3CCN(C(=O)C(C)(C)C)CC3)cc2n1C1CCCC1` reads 0.45%.
With `CCCn1c(NC(=O)C23CC4CC(CC(O)(C4)C2)C3)nc2ccccc21` the figure was 21% (active).
With `Cc1ccc(NC(=O)c2cc(C)nn2-c2ccccc2)c(C)c1` the figure was -1.23%; with `Fc1ccc(Br)cc1/C=N/n1cnnc1`, -0.98%; with `C=CCN1[C@@H](Cc2ccccc2)COc2cccc(N3CCSCC3)c2S1(=O)=O`, -0.98%.
`COc1cccc(CN(C)C(=O)CC[C@H]2O[C@@H](n3cnc4c(NC(=O)c5ccccc5)ncnc43)[C@H](O)[C@@H]2O)c1`: the inhibition is 0.17%.
The result for `Cc1ccc(COC(=O)CN2C(=O)NC3(CCCC3)C2=O)cc1` reads 42.5% (active).
The result for `O=S1(=O)c2ccc(Br)cc2OC[C@H](Cc2ccccc2)N1Cc1cn(Cc2ccccc2)nn1` reads 1.7%.
The result for `CC(C)N1CCCCC(NC(=O)C(C)(C)C)C1=O` (centres undefined) reads -1.29%; that for `CCOc1ccc(NC(=O)COc2ccc(S(=O)(=O)N3CCCC3)cc2)cc1`, 1.66%.
As for `COC(=O)[C@@]12CCCCC3=C1N(CCC3)C(=O)[C@H]2CC(=O)NCc1cccc2ccccc12`, the inhibition was -1.21%.
With `CC(=O)Oc1ccc2c(=O)oc(-c3ccc([N+](=O)[O-])cc3)nc2c1` the figure was 20.8% (active); with `CC(=O)Nc1c(-c2ccc(C)cc2)nc2ccc(Cl)cn12`, -0.52%.
The result for `O=C(Nc1ccc(N2CCN(C(=O)c3cccs3)CC2)cc1)c1cccnc1Cl` reads -0.07%.
The result for `COC(=O)[C@]12C[C@H](CC(=O)N3CCOCC3)C(=O)N(Cc3ccc(Cl)cc3Cl)C1=C[C@H](C(C)C)O[C@@H]2C1CC1` reads -0.21%.
In the case of `COc1ccc(C#CCNCc2ccc(OC)cc2OC)cc1`, the inhibition is -1.17%.
Turning to `COc1ccccc1C(=O)NC1CCCCN(C(C)C)C1=O` (centres undefined), the inhibition is 2.58%.
The result for `COc1ccc(CN2C/C(=C/c3ccccc3)N3C(=O)C[C@@H](c4ccccc4)N=C23)c(OC)c1` reads -0.02%.
The result for `COc1ccc(N2CCN(C(=O)CNC(=O)c3ccc(C(C)(C)C)cc3)CC2)cc1` reads -2.46%.
Take `C=CCN1C(=O)[C@@H](CC(=O)NCCCCc2ccccc2)[C@]2(C(=O)OCC)CCCCC/C=C/12`: the inhibition was -1.86%.
The result for `Cc1cc2c(c(=O)n1Cc1ccco1)C(c1ccccc1)C(C#N)=C(N)O2` (centres undefined) reads 32.8% (active); that for `C[C@@H]1Cn2cnc(C(=O)Nc3ccc(CNC(=O)OC(C)(C)C)cc3)c2C(=O)N1`, 2.17%; that for `Nn1c(SCC(=O)N2c3ccccc3Sc3ccccc32)nnc1-c1n[nH]c2c1CCC2`, 2%.
Regarding `COC(=O)C12C=C3CC(c4ccccc4)=C3C(=O)N1Cc1[nH]c3ccccc3c1C2` (centres undefined), the inhibition was -0.85%.
The result for `CCCCCCCCOC1OC(CO)C(O)C(O)C1NC(C)=O` (centres undefined) reads 0.97%; that for `CCCC(=O)OCC(=O)Nc1cc(Cl)ccc1[N+](=O)[O-]`, -3.24%; that for `O=C(Nc1ccc(F)cc1)c1cccnc1N1CCOCC1`, -3.63%.
For `COC(=O)[C@]12C[C@H](CC(=O)N3CCOCC3)C(=O)N(Cc3ccc(Cl)cc3Cl)C1=C[C@H](COCc1ccccc1)O[C@@H]2C`, the inhibition is 0.29%.
The result for `Nc1ncnc2c1ncn2[C@@H]1O[C@H](C(=O)NCC(F)(F)F)[C@@H](O)[C@H]1O` reads -0.85%; that for `Cc1ccsc1-c1cc(C(=O)O)c2c(ccc3ccccc32)n1`, -2.73%.
The result for `C=CCc1cccc2cc(C(=O)Nc3ccc(NC(C)=O)cc3)c(=O)oc12` reads 28.9% (active); that for `COC(=O)[C@]12C[C@H](CC(=O)NCc3ccccc3)C(=O)N(CCC3=CCCCC3)C1=C[C@H](C(C)C)O[C@@H]2C1CC1`, 3.6%.
With `CCc1ccccc1NC(=O)CSc1nnc(-c2cccs2)o1` the figure was 1.37%; with `Cc1ccc(Cn2nnc3c(=O)n(CC(=O)N4CCCCC4)cnc32)cc1`, 0.43%; with `COCC(=O)N1CCCC(C(=O)c2ccc(C(F)(F)F)cc2)C1` (centres undefined), 2.82%.
Consider `O=C(Nc1cccc(F)c1)c1cc(-c2ccco2)nc2ccccc12`, for which the inhibition is 23% (active).
The result for `Cc1ccc(Cn2cc(COC(=O)N(C)Cc3ccccc3)nn2)cc1` reads -4.1%.
With `CC(C)C(C#CC1CC1)N(Cc1ccc2c(c1)OCO2)C(N)=NC(=O)/C=C/c1cccc(C(F)(F)F)c1` (centres undefined) the figure was -0.23%; with `CC(=O)N1CCCN(C2=Nc3ccccc3Sc3ccccc32)CC1`, 11.8%; with `CSc1nnc(SCc2nc3sc(C(=O)O)c(C)c3c(=O)[nH]2)s1`, 32.3% (active).
In the case of `Cc1c(CC(=O)N2CCN(C(=O)C3COc4ccccc4O3)CC2)c(=O)oc2c(O)c(O)ccc12` (centres undefined), the inhibition is 28.8% (active).
